Holding throughout (assay): NCI-60 one-dose screen, 48 h (100 = growth as untreated, 0 = no growth, -100 = all killed)
What all share (details): 10 µM unless noted

For test [1], the system named is SK-MEL-2 melanoma.
Test [2] deals with EKVX NSCLC.
Test [3] has as its system SN12C renal.
Test [4] has as its system UO-31 renal.
Test [5] relates to ACHN renal.
Test [6] concerns CAKI-1 renal.
The test system of test [7] is A498 renal.
The test system of test [8] is CCRF-CEM leukemia.
Test [9] deals with MOLT-4 leukemia.

This is part of a sample that, as a whole, favours compounds with a hit. Of some 83,000 tested, about 20% had one in any assay.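 Cells were grown in 96-well plates and exposed to the test compound at a single concentration for 48 hours; results are reported as percent growth, with values below 10 considered active.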 Values without a mark were called inactive. Activity calls are given as the source filed them.

In the case of `O=C(CSc1nc2ccccc2c(=O)n1-c1ccccc1)N/N=C/c1ccc(Oc2ccc(Cl)cc2)cc1`, the growth was 86.9% in test [1]; 59% in [2]; 26.9% in test [3]; 81.2% in test [4]; 74.5% in test [5]; 59.2% in test [6]. Further, the growth in test [7] was 65.7%; in test [8] it was 50.4%; in [9], 58.7%.

As to `O=c1c2ccccc2cc2n1CCN=C2c1ccccc1`, the growth in [1] is 99.8%; in [2], 101%; in test [3] it was 109%; in test [4], 78.6%; in test [5], 96.9%; in test [6], 82.4%. The values for the growth in test [7], in test [8] and in test [9] were 89.4%, 100% and 102%, respectively.

Consider `CN1CCN(CC#CCn2c3c(c4ccccc42)C[C@]2(C)[C@H]4CC=C5[C@@H]6CC(C)(C)CC[C@]6(C(=O)N6CCOCC6)CC[C@@]5(C)[C@]4(C)CC[C@H]2C3(C)C)CC1`, for which the growth in [1] was 119%; in [2], 75.2%; in test [3], 81.1%; in [4] it was 56.5%; in test [5] it was 93%; in test [6], 64.5%. In addition, the values for the growth in test [7], in [8] and in [9] were 92.4%, 35% and 33.9%, respectively.

As for `CCCCN1C(=O)/C(=c2\sc3n(c2=O)C2C(NN=3)N(CC)C(=O)N2CC)c2cccc(C)c21` (stereo not given), the growth in test [1] was 97.6%; in test [2], 46.6%; in test [3], 62%; in test [4], 54.7%; in test [5] it was 47.2%; in test [6], 35.3%. Besides, the growth was 18.7% in test [8] and 45.1% in test [9].

Regarding `COC(=O)c1cccc(NC2=CC(=O)C(C)=C(C)C2=O)c1`, the growth in test [1] was 101%; in [2], 100%; in [3] it was 93.3%; in test [4], 94.5%; in test [5], 100%; in test [6], 86.5%. Also, the results for the growth in test [7], in [8] and in test [9] were 78.7%, 52.8% and 40%, respectively.

As to `CC1=C(C)C(=O)C(Nc2ccc(C)cc2)=C(Br)C1=O`, the growth in test [1] was 111%; in test [2], 79.3%; in test [3], 98.9%; in test [4], 87.5%; in test [5], 102%; in test [6], 106%. Besides, the growth is 97.2% in test [7], 17.9% in [8] and -30.6% (active) in test [9].

For the molecule `COc1ccc(C(C)=C(c2ccc(OCCN(C)C)cc2)c2ccc(OCCN(C)C)cc2)cc1`, the growth in test [1] is -70.3% (active); in [2], 13.5%; in [3] it was 0.111% (active); in test [4], -59.4% (active); in test [5], -46% (active); in [6], -69.1% (active). Also, the growth in test [7] was -38.9% (active); in test [8], -23.6% (active); in [9], -37.6% (active).

Regarding `CC(=C(c1ccc(OCCN(C)C)cc1)c1ccc(OCCN(C)C)cc1)c1ccc(Cl)cc1`, the growth is -59.4% (active) in test [1]; -12.9% (active) in test [2]; -33.3% (active) in test [3]; -64.8% (active) in test [4]; -80.4% (active) in test [5]; -81.5% (active) in test [6]. Moreover, the growth in [7] was -76.1% (active); in [8] it was -45.2% (active); in test [9], -49.7% (active).

Turning to `CC(=C(c1ccc(OCCCN(C)C)cc1)c1ccc(OCCCN(C)C)cc1)c1ccc(Cl)cc1`, the growth was 99.3% in [1]; 94.7% in [2]; 85.5% in [3]; 88.5% in test [4]; 92.6% in test [5]; 92.6% in test [6]. For the same molecule, the growth was 79.2% in [7], 66.8% in test [8] and 65.3% in test [9].

In the case of `Cc1csc(/N=C(N)/N=C(\N)c2cccc(Br)c2)n1`, the growth was 101% in test [1]; 88.9% in test [2]; 90.7% in [3]; 86.4% in test [4]; 97.7% in [5]; 85.7% in test [6]. The results for the growth in test [7], in test [8] and in test [9] were 81.5%, 98.6% and 96.5%, respectively.

As to `CCCN1C=C/C(=C\C(=O)n2ccc3ccccc32)c2ccccc21`, the growth in test [1] is 105%; in test [2], 56.5%; in test [3], 84.1%; in [4], 53%; in test [5], 82.8%; in test [6] it was 60.1%. Also, the growth in test [7] is 92.9%; in test [8], 73.3%; in [9], 76.5%.

With `OCC(Nc1ncnc2ccc(-c3cnc4cnccn34)cc12)c1ccccc1` (stereo not given), the growth in test [1] is 45%; in test [2], 52.3%; in test [3], 80.7%; in test [4], 36.6%; in test [5], 43.3%; in test [6], 41.7%. For the same molecule, the growth was 76.4% in test [7], 80.5% in test [8] and 76.1% in test [9].

As to `CSc1ccc(C(=NNS(=O)(=O)c2ccc(C)cc2)c2ccc(Cl)cc2)cc1`, the growth in [1] was 95.9%; in test [2] it was 98.2%; in [3], 92.7%; in test [4] it was 81.8%; in test [5] it was 105%; in test [6] it was 86.2%. The results for the growth in [7], in [8] and in [9] were 96.5%, 97.7% and 98.6%, respectively.

As for `N#C/C(=C\c1cccc2c1OCO2)C(=O)Nc1sc2c(c1C#N)CCCC2`, the growth in [1] is 106%; in [2] it was 87.8%; in test [3], 98.3%; in test [4], 82.6%; in test [5], 109%; in test [6], 86.1%. The results for the growth in test [7], in test [8] and in [9] were 98.6%, 108% and 102%, respectively.

For the molecule `CC(C)(C)Nc1nc2c(OCCc3ccccc3)cccn2c1-c1ccc([N+](=O)[O-])cc1`, the growth in [1] is 60.5%; in test [2], 41.8%; in test [3], 75.5%; in [4] it was 31.6%; in test [5], 54.4%; in test [6] it was 43.3%. The growth was 97.7% in [7], 53.7% in test [8] and 18.1% in test [9].

Regarding `COc1cc(/C=N\NC(=O)c2ccc3nc(-c4ccc(Br)cc4)[nH]c3c2)cc(OC)c1OC`, the growth is 60.2% in test [1]; 78.2% in [2]; 63.4% in [3]; 72.3% in [4]; 60.9% in test [5]; 33.2% in test [6]. Further, the results for the growth in test [7], in test [8] and in test [9] were 20.8%, 25.8% and 31.6%, respectively.

As for `CNC(=O)c1cc(-n2ccc3cc(NC(=O)Nc4ccc(N5CCN(C)CC5)c(C(F)(F)F)c4)ccc32)ccn1`, the growth is 87.2% in test [1]; 84.5% in test [2]; 94.6% in [3]; 42% in test [4]; 77.4% in test [5]; 85.8% in test [6]. The results for the growth in test [7], in test [8] and in [9] were 87.9%, 7.32% (active) and -12.8% (active), respectively.

With `O=C(CSc1cc[n+](CCCCO)c2ccccc12)n1ccc2ccccc21`, the growth is 111% in [1]; 89.3% in test [2]; 103% in [3]; 63.6% in test [4]; 96.4% in [5]; 81.9% in test [6]. Besides, the figures for the growth in test [7], in [8] and in [9] were 114%, 107% and 95.8%, respectively.

`O=S1SC(c2ccccc2)=NN1c1cc(F)cc(F)c1` (stereo not given): the growth in test [1] is 68.1%; in test [2], 38%; in test [3] it was 33.1%; in [4] it was 22.7%; in [5], 51.5%; in [6] it was 52.4%. Also, the growth in [7] was 12.7%; in test [8] it was 18.8%; in test [9], 17.5%.

Regarding `COc1ccc2c(c1)c(/C=N/Nc1ccnc3cc(Cl)ccc13)cn2C`, the growth was -80.8% (active) in test [1]; -81.2% (active) in [2]; -81.5% (active) in [3]; -89.5% (active) in [4]; -97.3% (active) in [5]; -92% (active) in [6]. Also, the growth was -29.2% (active) in [8] and -49.6% (active) in test [9].

For the molecule `CN1CCN(Cc2ccc(NC(=O)c3cncc(C#Cc4cnc5ccc(N)nn45)c3)cc2C(F)(F)F)CC1`, the growth was -27.9% (active) in test [1]; 37.1% in test [2]; 15.7% in test [3]; 96.3% in [4]; 27.7% in [5]; 13.8% in [6]. Moreover, the growth in test [7] was 67%; in test [8], 11.8%; in test [9], 7.21% (active).

As for `Cc1csc(/N=C(N)/N=C(\N)c2cccs2)n1`, the growth in test [1] was 106%; in [2] it was 94.2%; in test [3], 110%; in test [4] it was 81.5%; in test [5], 107%; in [6] it was 85.1%. Also, the values for the growth in test [7], in [8] and in test [9] were 120%, 110% and 106%, respectively.

Take `O=C1C(N2CCN(c3ccccc3)CC2)=C(Cl)C(=O)c2ncccc21`: the growth in test [1] is 97.1%; in [2], 101%; in test [3], 58.2%; in test [4], 14.9%; in [5], -3.31% (active); in test [6] it was 39.9%. In addition, the growth in test [7] is 104%; in test [8], 6.08% (active); in test [9], 9.67% (active).

For the molecule `COC(=O)c1cccc(NC2=C(Cl)C(=O)C(C)=C(C)C2=O)c1`, the growth is 98% in [1]; 92.2% in test [2]; 92.6% in test [3]; 89.4% in test [4]; 104% in [5]; 94.2% in [6]. The growth in test [8] was 6.54% (active); in test [9], 11.3%.

Take `CCC1=Cc2c(OC)cccc2OC12C=Cc1c(OC)cccc1O2` (stereo not given): the growth in test [1] was 65.8%; in [2], 52.4%; in test [3], 42%; in test [4] it was 39.8%; in test [5] it was 35.9%; in [6] it was 28.4%. Further, the values for the growth in [7], in test [8] and in [9] were 6.92% (active), 16.2% and 15.8%, respectively.

Consider `Cc1ccc(C(=O)Nc2ccc(CNCCN3CCNCC3)c(C(F)(F)F)c2)cc1C#Cc1cnc2cccnn12`, for which the growth was 64% in [1]; 29.6% in [2]; 76.2% in test [3]; 76.7% in test [4]; 57% in [5]; 75.9% in test [6]. In addition, the growth in test [7] is -33.4% (active); in test [8], -39.7% (active); in [9], -49.5% (active).

On to `CCOC(=O)c1c(N)c(C#N)cn1Cc1ccc(Cl)cc1Cl`, for which the growth was 94.2% in test [1]; 81.8% in [2]; 81.2% in test [3]; 59.9% in test [4]; 87.4% in test [5]; 62.4% in test [6]. Moreover, the values for the growth in [7], in test [8] and in [9] were 73.5%, 84.6% and 65.1%, respectively.

These data come from PubChem BioAssay (NCI).
